This is part of a sample that, as a whole, favours compounds with a hit. Of some 83,000 tested, about 20% had one in any assay.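 Single-concentration screen, 48 h exposure, 96-well plates. Endpoint: percent growth. Below 10 = active.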 The source made the active and inactive calls.
Assays:
Assay in all cases: NCI-60 one-dose screen, 48 h (100 = growth as untreated, 0 = no growth, -100 = all killed)
Conditions in all cases: 10 µM unless noted
SR leukemia = system: SR leukemia
RPMI-8226 leukemia = system: RPMI-8226 leukemia
OVCAR-8 ovarian = system: OVCAR-8 ovarian
OVCAR-5 ovarian = system: OVCAR-5 ovarian
OVCAR-4 ovarian = system: OVCAR-4 ovarian
SK-OV-3 ovarian = system: SK-OV-3 ovarian
IGROV1 ovarian = system: IGROV1 ovarian
OVCAR-3 ovarian = system: OVCAR-3 ovarian
HS 578T breast = system: HS 578T breast
NCI/ADR-RES ovarian = system: NCI/ADR-RES ovarian
T-47D breast = system: T-47D breast
BT-549 breast = system: BT-549 breast
MDA-MB-435 melanoma = system: MDA-MB-435 melanoma
SW-620 colon = system: SW-620 colon
MCF7 breast = system: MCF7 breast
HCT-116 colon = system: HCT-116 colon
HCC-2998 colon = system: HCC-2998 colon
KM12 colon = system: KM12 colon

Measured: growth

OB(O)c1cccc(-c2nc3ccc4[nH]ncc4c3c3c2CCCC3)c1F
active: SK-OV-3 ovarian -10.7%
inactive: SR leukemia 48.7% | RPMI-8226 leukemia 50.7% | OVCAR-8 ovarian 52.8% | OVCAR-5 ovarian 75.1% | OVCAR-4 ovarian 76.4% | IGROV1 ovarian 41.1% | OVCAR-3 ovarian 62.5% | HS 578T breast 24.9% | NCI/ADR-RES ovarian 53.7% | T-47D breast 54.1% | BT-549 breast 30.2% | MDA-MB-435 melanoma 44.4% | SW-620 colon 35.1% | MCF7 breast 62.5% | HCT-116 colon 20.9% | HCC-2998 colon 71.4% | KM12 colon 28.7%

CCC(=O)Oc1ccc(/C(=C(/C)Cc2cccc(OC)c2)c2ccc(OCCN(C)C)cc2)cc1
active: SR leukemia -0.896% | MDA-MB-435 melanoma 9.82%
inactive: RPMI-8226 leukemia 70.7% | OVCAR-8 ovarian 102% | OVCAR-5 ovarian 99.1% | OVCAR-4 ovarian 87.3% | SK-OV-3 ovarian 114% | IGROV1 ovarian 95.4% | OVCAR-3 ovarian 92% | HS 578T breast 93.5% | NCI/ADR-RES ovarian 100% | T-47D breast 86.7% | BT-549 breast 95.7% | SW-620 colon 74.2% | MCF7 breast 45.1% | HCT-116 colon 71.8% | HCC-2998 colon 95.1% | KM12 colon 86.3%

CCN(CC)CCCNc1nccc2ccc(Cl)cc12
inactive: SR leukemia 94.3% | RPMI-8226 leukemia 101% | OVCAR-8 ovarian 94.8% | OVCAR-5 ovarian 92% | OVCAR-4 ovarian 108% | SK-OV-3 ovarian 100% | IGROV1 ovarian 118% | OVCAR-3 ovarian 105% | HS 578T breast 109% | NCI/ADR-RES ovarian 105% | T-47D breast 106% | BT-549 breast 92.8% | MDA-MB-435 melanoma 103% | SW-620 colon 104% | MCF7 breast 94% | HCT-116 colon 84.9% | HCC-2998 colon 106% | KM12 colon 111%

O=C1c2ccccc2-c2ccccc2C1(Cl)Cl
active: RPMI-8226 leukemia -10.8% | OVCAR-8 ovarian -90.4% | OVCAR-5 ovarian -73.7% | OVCAR-4 ovarian -98.6% | IGROV1 ovarian -98.5% | OVCAR-3 ovarian -87.2% | HS 578T breast -7.35% | NCI/ADR-RES ovarian -44.2% | T-47D breast -42.7% | BT-549 breast -84% | MDA-MB-435 melanoma -90.1% | SW-620 colon -65.8% | MCF7 breast -88.7% | HCT-116 colon -70.6% | KM12 colon -90.6%
inactive: SR leukemia 16.7% | SK-OV-3 ovarian 94.5% | HCC-2998 colon 89.6%

CNc1ccc(Br)c2c1C(=O)c1ccccc1C2=O
inactive: SR leukemia 101% | RPMI-8226 leukemia 87.8% | OVCAR-8 ovarian 105% | OVCAR-5 ovarian 111% | OVCAR-4 ovarian 100% | SK-OV-3 ovarian 112% | IGROV1 ovarian 99.1% | OVCAR-3 ovarian 121% | HS 578T breast 107% | NCI/ADR-RES ovarian 103% | T-47D breast 97.1% | BT-549 breast 104% | MDA-MB-435 melanoma 108% | SW-620 colon 107% | MCF7 breast 72.4% | HCT-116 colon 96.6% | HCC-2998 colon 109% | KM12 colon 107%

CCO/C=N/C1=C(C#N)C(c2ccc(Cl)cc2)c2c(c3ccccc3n(C)c2=O)O1 (stereo unspecified)
inactive: SR leukemia 22.7% | RPMI-8226 leukemia 88.1% | OVCAR-8 ovarian 86.3% | OVCAR-5 ovarian 85.1% | OVCAR-4 ovarian 68.6% | SK-OV-3 ovarian 81.8% | IGROV1 ovarian 59.1% | OVCAR-3 ovarian 64.3% | HS 578T breast 65.5% | NCI/ADR-RES ovarian 57.3% | T-47D breast 65.1% | BT-549 breast 81.4% | SW-620 colon 52.1% | MCF7 breast 41.7% | HCT-116 colon 66.5% | HCC-2998 colon 84.5% | KM12 colon 69.1%
active: MDA-MB-435 melanoma 1.36%

FC(F)(F)c1ccccc1-c1cn2c(ccc3ccccc32)n1
active: MDA-MB-435 melanoma -25.3%
inactive: SR leukemia 42.4% | RPMI-8226 leukemia 98.6% | OVCAR-8 ovarian 93.7% | OVCAR-5 ovarian 103% | OVCAR-4 ovarian 95.2% | SK-OV-3 ovarian 80.5% | IGROV1 ovarian 73.1% | OVCAR-3 ovarian 88.3% | HS 578T breast 71.4% | NCI/ADR-RES ovarian 61.9% | T-47D breast 104% | BT-549 breast 80.8% | SW-620 colon 44.2% | MCF7 breast 77.4% | HCT-116 colon 74.9% | HCC-2998 colon 99.2% | KM12 colon 87%

COc1ccc(C(=O)c2cc(OC)c(OC)c(OC)c2OC)cc1O
active: OVCAR-3 ovarian -21.8% | NCI/ADR-RES ovarian -8.84% | MDA-MB-435 melanoma -24%
inactive: SR leukemia 26.4% | RPMI-8226 leukemia 44.7% | OVCAR-8 ovarian 61.3% | OVCAR-5 ovarian 92.8% | OVCAR-4 ovarian 83.9% | SK-OV-3 ovarian 20.1% | IGROV1 ovarian 57.4% | HS 578T breast 16.3% | T-47D breast 44.8% | BT-549 breast 39.8% | SW-620 colon 20.5% | MCF7 breast 17.5% | HCT-116 colon 17.9% | HCC-2998 colon 58.6% | KM12 colon 20.8%

CN1C(=O)N(C)C2C1NN=c1s/c(=C\c3cccnc3)c(=O)n12 (stereo unspecified)
inactive: SR leukemia 27.3% | RPMI-8226 leukemia 95.4% | OVCAR-8 ovarian 93.2% | OVCAR-5 ovarian 93% | OVCAR-4 ovarian 93.6% | SK-OV-3 ovarian 85% | IGROV1 ovarian 80.8% | OVCAR-3 ovarian 65.6% | HS 578T breast 84.8% | NCI/ADR-RES ovarian 78.5% | T-47D breast 91.2% | BT-549 breast 79.9% | SW-620 colon 59.1% | MCF7 breast 51.6% | HCT-116 colon 75.9% | HCC-2998 colon 92.2% | KM12 colon 53.8%
active: MDA-MB-435 melanoma 8.5%

Brc1ccc(-c2[nH]ncc2-c2c[nH]c3ccccc23)cc1
inactive: SR leukemia 100% | RPMI-8226 leukemia 81.8% | OVCAR-8 ovarian 96.4% | OVCAR-5 ovarian 97.7% | OVCAR-4 ovarian 86.3% | SK-OV-3 ovarian 103% | IGROV1 ovarian 91.1% | OVCAR-3 ovarian 97.3% | HS 578T breast 88.3% | NCI/ADR-RES ovarian 101% | T-47D breast 88.2% | BT-549 breast 80.1% | MDA-MB-435 melanoma 92.7% | SW-620 colon 96.2% | MCF7 breast 66.8% | HCT-116 colon 98.4% | HCC-2998 colon 112% | KM12 colon 94.3%

O=C(O)c1cn(C2CC2)c2cc(N3CCN(C(=O)/C=C/c4ccc(Cl)cc4)CC3)c(F)cc2c1=O
inactive: SR leukemia 79.7% | RPMI-8226 leukemia 70.7% | OVCAR-8 ovarian 80.5% | OVCAR-5 ovarian 91% | OVCAR-4 ovarian 81% | SK-OV-3 ovarian 66.4% | IGROV1 ovarian 67.2% | OVCAR-3 ovarian 78.8% | HS 578T breast 65.4% | NCI/ADR-RES ovarian 86.1% | T-47D breast 65.5% | BT-549 breast 50.1% | MDA-MB-435 melanoma 82.5% | SW-620 colon 102% | MCF7 breast 89% | HCT-116 colon 74.8% | HCC-2998 colon 90.4% | KM12 colon 82.7%

O=C1c2c(c3c4ccccc4n(CCCCCCBr)c3c3[nH]c4ccccc4c23)C(=O)N1O
active: SR leukemia 6.48% | RPMI-8226 leukemia 1.01% | OVCAR-8 ovarian 0.342% | OVCAR-4 ovarian 7.84% | SK-OV-3 ovarian 3.04% | IGROV1 ovarian -5.71% | NCI/ADR-RES ovarian 9.64% | T-47D breast 4.32% | BT-549 breast -3.13% | MDA-MB-435 melanoma 0.62% | MCF7 breast 2.38% | HCT-116 colon 6.41%
inactive: OVCAR-5 ovarian 19.8% | OVCAR-3 ovarian 15% | HS 578T breast 50.3% | SW-620 colon 15.1% | HCC-2998 colon 18.3% | KM12 colon 10.8%

COc1ccc(CCNC2=CC(=O)CCC2)cc1OC
inactive: SR leukemia 85.9% | RPMI-8226 leukemia 107% | OVCAR-8 ovarian 106% | OVCAR-5 ovarian 105% | OVCAR-4 ovarian 115% | SK-OV-3 ovarian 105% | IGROV1 ovarian 113% | OVCAR-3 ovarian 105% | HS 578T breast 94.6% | NCI/ADR-RES ovarian 102% | T-47D breast 100% | BT-549 breast 103% | MDA-MB-435 melanoma 110% | SW-620 colon 101% | MCF7 breast 105% | HCT-116 colon 106% | HCC-2998 colon 106% | KM12 colon 99%

O=C1/C(=C/c2ccccc2)Oc2ccc(O)c(I)c21
inactive: SR leukemia 98.2% | RPMI-8226 leukemia 95.4% | OVCAR-8 ovarian 96.7% | OVCAR-5 ovarian 108% | OVCAR-4 ovarian 95.4% | SK-OV-3 ovarian 99.6% | IGROV1 ovarian 68.3% | OVCAR-3 ovarian 101% | HS 578T breast 80.8% | NCI/ADR-RES ovarian 99.3% | T-47D breast 77.5% | BT-549 breast 84.3% | MDA-MB-435 melanoma 103% | SW-620 colon 95.5% | MCF7 breast 54.8% | HCT-116 colon 98.2% | HCC-2998 colon 114% | KM12 colon 98.8%

C=CCn1cc(-c2nc3ccccc3s2)c2cc(-c3ccc4c5c(cccc35)C(=O)N(CCN3CCNCC3)C4=O)ccc21
active: SR leukemia 4.31% | MCF7 breast -65.8%
inactive: RPMI-8226 leukemia 46.7% | OVCAR-8 ovarian 13.7% | OVCAR-5 ovarian 90.3% | OVCAR-4 ovarian 88.5% | SK-OV-3 ovarian 101% | IGROV1 ovarian 68.1% | OVCAR-3 ovarian 105% | HS 578T breast 91.8% | NCI/ADR-RES ovarian 83.1% | T-47D breast 82.4% | BT-549 breast 91.3% | MDA-MB-435 melanoma 90.7% | SW-620 colon 26.8% | HCT-116 colon 29.7% | HCC-2998 colon 87.5% | KM12 colon 98.5%

COc1cc(NC(N)=NCCC(C)(C)c2ccc(C(F)(F)F)cc2)ncc1C#N
inactive: OVCAR-8 ovarian 24.4% | OVCAR-5 ovarian 47.2% | OVCAR-4 ovarian 18.9% | SK-OV-3 ovarian 56.8% | IGROV1 ovarian 24.1% | OVCAR-3 ovarian 24% | HS 578T breast 63% | NCI/ADR-RES ovarian 24.3% | BT-549 breast 53.9% | MDA-MB-435 melanoma 17% | KM12 colon 15.4%
active: SR leukemia -49% | RPMI-8226 leukemia -48.7% | T-47D breast -2.85% | SW-620 colon -0.0248% | MCF7 breast -31.3% | HCT-116 colon -75.7% | HCC-2998 colon -77.8%

c1cc2[nH]ncc2cc1-c1nc2ccc3[nH]ncc3c2c2c1CCC2
inactive: SR leukemia 10.9% | RPMI-8226 leukemia 42.5% | OVCAR-8 ovarian 53.9% | OVCAR-5 ovarian 91.7% | OVCAR-4 ovarian 57.9% | IGROV1 ovarian 22.6% | OVCAR-3 ovarian 56.4% | HS 578T breast 14.9% | NCI/ADR-RES ovarian 58.1% | T-47D breast 56.8% | BT-549 breast 38.3% | SW-620 colon 12.6% | MCF7 breast 32% | HCT-116 colon 16.9% | HCC-2998 colon 73.7% | KM12 colon 31.4%
active: SK-OV-3 ovarian 5.23% | MDA-MB-435 melanoma -7.86%
